Compound activity from PubChem BioAssay.
SMN2 splice up – enhancers of SMN2 splice variant expression | HEK293 SMN2-luciferase splicing reporter, luminescence, 30-36 h | Potency, µM (doses to about 46.1 µM), most hits filed as activators | actives 2.8% (n = 210,000) | AID 1458; note: nearly all actives have a fitted effect of over 55% in size
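HEK293 cells carry an SMN2 […]–luciferase reporter in which exon 7 inclusion puts luciferase in frame. Cells were plated 10-12 h before compound addition, then incubated 30-36 h at 37C. ONE-Glo luminescence was read; sodium butyrate at 4.5 mM final served as control.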
ELG1 genotoxic – induces genotoxicity in HEK293T cells with luciferase-tagged ELG1; HEK293T ELG1-luciferase reporter, luminescence, 16 h; Potency, µM (top dose mostly 46 µM), hits mostly activators; actives 1.3% (n = 330,000); note: nearly all actives have a fitted effect of over 60% in size
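16 hr compound incubation (37 °C, 5% CO2) of HEK293T cells carrying luciferase-tagged ELG1; luciferase then measured by ONE-Glo luminescence after 30 min at RT.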
FLuc modulator – counter-screen for miR-21 project: firefly luciferase inhibitors or activators; P08659; purified FLuc, Km substrates, luminescence inhibition; Potency, µM (doses to about 57.5 µM), actives largely listed as inhibitors; actives 6.9% (n = 360,000); AID 588342; note: nearly all actives have a fitted effect of over 55% in size
Target sequence (P08659 whole entry, looked up): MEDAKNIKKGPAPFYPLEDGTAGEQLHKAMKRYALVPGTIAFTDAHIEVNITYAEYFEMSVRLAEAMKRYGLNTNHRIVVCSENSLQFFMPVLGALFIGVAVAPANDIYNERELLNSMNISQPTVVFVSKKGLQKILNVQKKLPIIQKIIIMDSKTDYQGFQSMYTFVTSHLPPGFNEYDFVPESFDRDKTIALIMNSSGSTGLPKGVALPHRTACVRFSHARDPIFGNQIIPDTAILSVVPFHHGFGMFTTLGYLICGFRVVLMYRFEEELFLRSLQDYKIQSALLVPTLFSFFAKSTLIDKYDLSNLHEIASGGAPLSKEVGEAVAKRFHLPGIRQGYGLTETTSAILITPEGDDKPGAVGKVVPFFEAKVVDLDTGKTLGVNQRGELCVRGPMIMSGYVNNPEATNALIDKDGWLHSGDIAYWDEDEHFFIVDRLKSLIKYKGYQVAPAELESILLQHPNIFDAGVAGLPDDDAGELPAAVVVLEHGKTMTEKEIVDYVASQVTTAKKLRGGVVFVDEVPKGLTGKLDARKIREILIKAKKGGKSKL
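Biochemical qHTS of compounds, final roughly 60 µM downward over six points, against 10 nM purified firefly luciferase using Km concentrations of substrates (10 uM D-luciferin, 10 uM ATP) in Tris acetate pH 7.5 buffer; luminescence output.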
NPC1 prom act – activates the NPC1 promoter | Huh7 NPC1 promoter luciferase reporter, 24 h | Potency, µM (doses to about 9.22 µM), hits mostly activators | actives 2.4% (n = 320,000) | AID 485313; note: nearly all actives have a fitted effect of over 60% in size
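Huh7 reporter cells (NPC1 promoter driving luciferase) are dosed with compound for 24 h at 37 °C, 5% CO2; luciferase detection reagent is then added and luminescence measured after 10 min at ambient temperature.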
Rab9 prom act – Rab9 promoter activation. Huh7 Rab9 promoter-luciferase reporter, luminescence, 24 h. Potency, µM (doses to about 9.22 µM), hits mostly activators. actives 2.8% (n = 320,000); note: nearly all actives have a fitted effect of over 60% in size
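Rab9 promoter-driven luciferase in stably transfected Huh7 cells; 1500 cells/well rested 2 h, exposed to compound in DMSO for 24 h at 37 °C, 5% CO2. Luminescence read 10 min after adding luciferase reagent at ambient temperature.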
A number is an active result; 0 = inactive; ? = inconclusive; - = not tested or not shown; [ ] = dose if it differs, or a comment. Shown are actives, neighbours in structure and some others; about 7.4% of the full set was active somewhere. Calls come from the whole dose curve; as a rule, active = well fitted curve in the direction sought with a large enough effect; inconclusive = small, poorly fitted or top-dose-only effect, or another doubt; inactive = no such curve, though single readings can be large; an effect the other way counts as inactive or inconclusive.

SMILES	SMN2 splice up	ELG1 genotoxic	FLuc modulator	NPC1 prom act	Rab9 prom act
Cn1c(N)c(C(=O)Nc2cccc(Cl)c2)c(=O)n(C)c1=O	-	0	5.4µM	0	0
CCOC(=O)c1sc(Nc2nc3c(OC)cccc3s2)cc1C	0	0	7.57µM	?	?
COc1ccc(-c2nc3c4ccccc4[nH]c(=O)n3n2)cc1	0	-	8.5µM	-	-
O=C(NC1=NC2CCCCC2N1)c1ccccc1 (stereo unspecified)	0	0.581µM	1.51µM	0.398µM	0.316µM
CCc1ccc(Nc2nnc(SCC(=O)c3c(N)n(C4CC4)c(=O)[nH]c3=O)s2)cc1	-	0	0.601µM	0	0
CC(=O)c1ccc(NC(=S)NCc2ccc(Cl)cc2Cl)cc1	?	0	0	0	0
CC(=O)Nc1ccc(C(=O)CSc2nnc3ccc4ccccc4n23)cc1	-	-	0	-	-
Cc1ccc(C(=O)N2CCCCC2C(=O)O)cc1S(=O)(=O)N1CCCCC1 (stereo unspecified)	-	0	-	-	-
N=C1C(c2nc3ccccc3[nH]2)=C(O)CN1c1ccccc1	0	20.6µM	8.49µM	0	?
Cc1ccccc1-n1c(SCC(N)=O)nc2sc(-c3ccccc3)cc2c1=O	0	0	0	0	0
COc1cccc2sc(Nc3nc(-c4cc5ccccc5oc4=O)cs3)nc12	0	0	?	0	0
C/C(=N/NC(=O)c1sc(=S)n(C)c1C)c1ccccc1	-	0	0	0	0
Cc1ccc(NC(=O)c2csc(-c3ccccc3)c2C)cc1	0	?	0.095µM	0.11µM	0.32µM
CCC1CN(C(=O)N2CCC(C(=O)NCc3ccccc3F)CC2)c2ccccc2O1 (stereo unspecified)	-	-	0	-	-
CCCc1nc2c(sc3nc4c(cc32)COC(C)(C)C4)c(=O)n1Cc1ccco1	0	0	0	0	0
CN(C)c1cccc(C(=O)Nc2ccc(-c3nc4ccccc4s3)cc2)c1	-	-	5.36µM	-	-
O=C(O)c1ccccc1N/N=C\c1ccnc2ccccc12	5.01µM	0.581µM	0.169µM	0.355µM	?
CCOc1ccc(C2=Nc3ccccc3C(c3ccc(N4CCOCC4)cc3)=NN2)cc1	?	0	?	?	2.82µM
Cc1cc(Cl)ccc1Oc1ncc(-c2ccc(Cl)cc2)cn1	0	0	0	0	0
CC1=NN(c2ccccc2)C(=O)/C1=C/c1cccs1	0	0	8.5µM	0	0
COc1ccccc1NC(=O)/C=C\c1ccco1	-	0	24µM	?	?
CCCC(C)NC(=O)c1ccc(F)cc1 (stereo unspecified)	0	0	0	0	0
CCn1cc(S(=O)(=O)c2cccc(C)c2)c(=O)c2cc(F)c(N3CCCCC3C)cc21 (stereo unspecified)	-	-	0	-	-
O=c1c(N2CCc3ccccc3C2)csc2ccc(F)cc12	-	-	6µM	-	-
CC(=O)NCCNC(=O)c1ccc(-n2c(C)ccc2C)cc1	-	23µM	0	0	?
SMILES	SMN2 splice up	ELG1 genotoxic	FLuc modulator	NPC1 prom act	Rab9 prom act
CC(=O)c1c(Nc2ccc3c(c2)OCCO3)oc(C)cc1=O	0	?	26.9µM	0	0
Cn1c(=O)c2c(nc(N/N=C\c3ccccc3C(=O)O)n2C)n(C)c1=O	0[9.22 µM]	-	-	-	-
CCCc1ccc(-c2cc(C(=O)N/N=C/c3ccc([N+](=O)[O-])o3)c3ccccc3n2)cc1	0	?	0.15µM	0	?
CCOc1ccc(NC(=O)CCc2nnc3n(C)c(=O)c4sccc4n23)cc1	0	-	0	-	-
O=C(O)c1cccc(N/N=C/c2cc(Br)cc(Br)c2O)c1	0[1.84 µM]	?	24µM	?	2.8µM
Cc1csc(NC(=O)Cc2c(F)cccc2Cl)n1	-	?	?	3.5µM	3.2µM
CCC(=O)N1CCc2cc(Br)cc(S(=O)(=O)CCC(=O)NCCc3cccc(C)c3)c21	-	-	0	-	-
O=[N+]([O-])c1cccc(OCc2cn3cccnc3n2)c1	0	0	0	0	0
Cn1ncc(S(=O)(=O)Cc2ccccc2)c(Br)c1=O	-	-	-	0	0
O=c1c2ccccc2nnn1CSc1nnc(-c2ccc3c(c2)OCO3)o1	?	?	6.75µM	?	?
CC(=O)Nc1ccc2nc(-c3ccccn3)[nH]c2c1	11.2µM	?	19µM	3.55µM	2.82µM
CC(C)(CCc1nc2ccccc2[nH]1)C(=O)O	0[9.22 µM]	-	-	-	-
COc1ccc(/C=C2\SC(=O)N(CCNC(=O)CCS(=O)(=O)c3ccc(C)cc3)C2=O)cc1	16µM	?	9.5µM	?	2.8µM
Cc1ccc(Cn2ccnc2C(=O)Nc2ccccc2)cc1	15.8µM	?	7.57µM	3.98µM	1.58µM
COC(=O)C(C(=O)OC)c1ccc(NC(=O)c2cccc(Cl)c2)cc1	?	0	0	?	?
